L major viab = reduces viability of Leishmania major promastigotes; resazurin fluorescence viability; 200,000 compounds, 9% hits; inhibition, % at 10 µM; in the data active = inhibition above about 50%;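 also: promastigotes grown with compound for 44 hours at 28 °C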
RAM inhibit = yeast RAM network inhibition; inhibition, % at 50 µM; 190,000 compounds, 1.8% hits; S. cerevisiae dse1pr::URA3 reporter, 5-FOA growth OD615, 2 d; analog-sensitive cbk1-as2 kinase mutant strain; AID 868;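 active = inhibition above a set limit, 3 SD over mean compound inhibition, cut at about 8.4% in these data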;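 also: 0% = DMSO-only wells with no growth and 100% = 10 µM 1-NA-PP1 full growth; inhibition rescues growth on 5-FOA so higher OD means more RAM inhibition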
CHOP inh = blocks CHOP induction under ER stress | CHO-K1 CHOP-promoter luciferase, tunicamycin-induced, 15-18 h | inhibition, % at 10 µM | 220,000 compounds, 3.8% hits | AID 2732;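 active = compounds that reduced the stress-induced luciferase reporter signal by more than about 70% of percent inhibition, limit read from the data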;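 also: 0% = tunicamycin plus vehicle and 100% = wells without tunicamycin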
WT yeast gro inh = growth inhibition of WT yeast, mitochondrial fusion screen; mitochondrial fusion phenotypic screen, WT strain; inhibition, % at 10 µM; 190,000 compounds, 2.1% hits; AID 1362; in the data active = inhibition above about 58%; tested in S. cerevisiae
An asterisk follows results filed as active. The list is not random: actives were taken first. Their share in the collection is about 13%.

`OCCNc1nc(-c2ccccc2)nc2c1oc1ccccc12` gave CHOP inh 15.
O=C(COC(=O)C1CCCCC1)Nc1cc([N+](=O)[O-])ccc1F was read as L major viab 5, RAM inhibit -2, CHOP inh 24 and WT yeast gro inh 3.
Screening O=C(CSc1cccc[n+]1[O-])C12CC3CC(CC(C3)C1)C2 returned L major viab -7, RAM inhibit -1, CHOP inh -16 and WT yeast gro inh -4.
CC(=O)C1=C(C)NC(SCC(=O)c2ccc(Cl)cc2)=C(C#N)C1CC(C)C (configuration not stated) was read as L major viab 8, RAM inhibit 9.1*, CHOP inh 17 and WT yeast gro inh 21.
`Cc1cc(=O)[nH]c(SCC(=O)Nc2nc(-c3ccccc3)cs2)n1` gave L major viab -11, RAM inhibit -1, CHOP inh 15 and WT yeast gro inh -13.
COc1ccc(C2=Nn3c([n+](C)c4ccccc43)SC2)cc1 was read as L major viab 100*, RAM inhibit 0, CHOP inh 6 and WT yeast gro inh 36.
For CC(=O)N(c1ccccc1)C1CCCC1 the results were L major viab -5, RAM inhibit 2, CHOP inh 18 and WT yeast gro inh -14.
Cc1ccc(NC(=S)N(CCCN2CCC(C)CC2)Cc2ccco2)cc1C was read as L major viab 82*, RAM inhibit 1, CHOP inh 24 and WT yeast gro inh 14.
For COC(=O)c1sccc1-c1ccc(/C=N/OC(=O)c2cccs2)o1 the results were CHOP inh -2.
C[n+]1c2n(c3ccccc31)N=C(c1ccc(Cl)cc1)CS2 was read as L major viab 86*, RAM inhibit 2, CHOP inh 3 and WT yeast gro inh 21.
For CN(C)N1C(N)=C(C#N)C(c2cccnc2)C2=C1CCCC2=O (configuration not stated) the results were L major viab 20, RAM inhibit 0, CHOP inh 19 and WT yeast gro inh -5.
Screening CCN(CC)S(=O)(=O)c1cccc(C(=O)NC(C)C(c2cccs2)N2CCCC2)c1 (configuration not stated) returned L major viab 2, RAM inhibit 1, CHOP inh 11 and WT yeast gro inh -8.
Screening CN(C(=O)CCn1c(=S)oc2ccccc21)c1ccc(F)cc1 returned L major viab -1, RAM inhibit 1, CHOP inh 2 and WT yeast gro inh 15.
`COc1cccc(/C=N/NC(=O)CCn2c3ccccc3c3ccccc32)c1` gave L major viab -3, RAM inhibit 4, CHOP inh 89* and WT yeast gro inh 16.
Screening Cc1cccc(N2C(=O)c3cccc4c(N5CCCCC5)c([N+](=O)[O-])cc(c34)C2=O)c1C returned L major viab 89*, RAM inhibit 4, CHOP inh 65 and WT yeast gro inh 16.
For CC(=O)/C(C#N)=C1\NC(=O)C(Cc2ccccc2Cl)S1 (configuration not stated) the results were L major viab 2, RAM inhibit 5, CHOP inh 32 and WT yeast gro inh 76*.
Cc1cc(C)c(-c2csc(NC(=O)c3cc([N+](=O)[O-])ccc3N3CCOCC3)n2)c(C)c1 was read as L major viab 79*, RAM inhibit 4, CHOP inh 6 and WT yeast gro inh 18.
`O=c1c2ccccc2c(C=NCc2ccccn2)c(O)n1-c1ccccc1` gave L major viab 0, RAM inhibit 7, CHOP inh -12 and WT yeast gro inh -2.
`CC1C(c2ccccc2)N(C)C(c2ccccc2)CC1(O)c1ccccc1` (configuration not stated) gave L major viab 98*, RAM inhibit 0, CHOP inh 85* and WT yeast gro inh 58*.
CCN1CCc2c(sc(NC(=O)Nc3ccc(Cl)c(Cl)c3)c2C(N)=O)C1 was read as L major viab 50, RAM inhibit -1, CHOP inh 70* and WT yeast gro inh 77*.
Cc1cccc(C)c1OCC(=O)N/N=C/c1cc2c(cc1[N+](=O)[O-])OCO2 was read as L major viab 5, RAM inhibit 3, CHOP inh 8 and WT yeast gro inh 17.
For Cc1ccc(CNC(=O)CSc2ccc(-c3ccco3)nn2)cc1 the results were L major viab 63*, RAM inhibit 2, CHOP inh 20 and WT yeast gro inh 3.
Screening NC(=O)c1cc(-c2ccccc2)nc(N2CCOCC2)n1 returned L major viab 1, RAM inhibit 0, CHOP inh 39 and WT yeast gro inh -1.
For COC(=O)c1ccc(OCC(O)CN2CCC(C)CC2)cc1 (configuration not stated) the results were L major viab -1, RAM inhibit 1, CHOP inh 26 and WT yeast gro inh -12.
For COc1cccc(NC(=O)c2ccc(CN3CCN(c4ccccc4)CC3)cc2)c1 the results were L major viab -4, RAM inhibit 1, CHOP inh -3 and WT yeast gro inh -7.
For COc1cccc(OCC(O)CN2CC(C)CC(C)C2)c1 (configuration not stated) the results were L major viab 88*, RAM inhibit -1, CHOP inh -4 and WT yeast gro inh -5.
For O=C(Nc1ccc(N2CCN(C(=O)c3ccccc3)CC2)cc1)c1ccc([N+](=O)[O-])o1 the results were L major viab 101*, RAM inhibit 4, CHOP inh -52 and WT yeast gro inh 29.
Screening CCNc1nc(N2CCOCC2)nc(N(c2ccccc2)c2ccccc2)n1 returned L major viab -3, RAM inhibit 4, CHOP inh 72* and WT yeast gro inh -2.
`O=C(CSc1nncc2ccccc12)N1CCCCC1` gave L major viab -2, RAM inhibit 2, CHOP inh -15 and WT yeast gro inh -21.
Screening CC(=O)NN1C(=O)c2ccccc2NC1c1ccc([N+](=O)[O-])o1 (configuration not stated) returned L major viab 66*, RAM inhibit -1, CHOP inh 25 and WT yeast gro inh 6.
`Cc1nn(-c2ccccc2)c2nc(-c3ccncc3)cc(C(=O)NCc3ccco3)c12` gave L major viab 45, RAM inhibit 1, CHOP inh 72* and WT yeast gro inh 7.
S=c1nc(-c2sccc2OCc2ccc(Cl)cc2Cl)[nH][nH]1 was read as L major viab -4, RAM inhibit 5, CHOP inh -1 and WT yeast gro inh 64*.
CCOC(=O)/C=C1\Nc2ccccc2OC1=O was read as L major viab 64*, RAM inhibit 1, CHOP inh 5 and WT yeast gro inh 49.
CN(c1ccc(C(=O)Nc2ccc(CC#N)cc2)cc1)S(C)(=O)=O was read as L major viab -9, RAM inhibit 1, CHOP inh 12 and WT yeast gro inh -9.
For CC1CCN(c2ccc(C(=O)Nc3ccc4c(c3)OCO4)cc2[N+](=O)[O-])CC1 the results were L major viab 98*, RAM inhibit 4, CHOP inh 18 and WT yeast gro inh 11.
For Cc1ccc(-c2cc3nc(-c4ccccc4)cc(N4CCC5(CC4)OCCO5)n3n2)cc1 the results were L major viab 56*, RAM inhibit 2, CHOP inh 7 and WT yeast gro inh 54.
`O=C(O)CC12CC3CC(C1)CC(n1cncn1)(C3)C2` gave L major viab -10, RAM inhibit 2, CHOP inh -10 and WT yeast gro inh -3.
COc1ccc(NC(=O)[C@@H](NC(=O)c2ccccc2)C(C)C)cc1S(=O)(=O)N1CCCCC1 was read as L major viab 72*, RAM inhibit 3, CHOP inh 11 and WT yeast gro inh 9.

Screening results from PubChem.
